Reference: PubChem BioAssay (NCI)
The panel holds about 79,000 compounds, 15% with a hit somewhere; the sample as a whole holds those more often. Values without a mark were called inactive. Activity calls are given as the source filed them. Rule as the data show it: active = growth inhibition above about 70%; inactive = the rest.

Test: NCI Yeast Anticancer Drug Screen. Data for the rad50EPP+ strain (AID 151);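 also: 0% = growth of vehicle-treated control cultures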
Conditions: S. cerevisiae rad50 mutant strain, hits give high values
Description: Growth inhibition of yeast strains with defined genetic alterations is measured as a screen for potential anti-cancer activity. Selected strains with alterations in DNA damage repair or cell cycle control were exposed to compounds and growth inhibition was measured relative to vehicle treated controls. The strain used in this assay is rad50EPP+

| Structure (SMILES) | growth inhibition (at 1.2 µM) [%] | growth inhibition (at 3.7 µM) | growth inhibition (at 11.0 µM) | growth inhibition (at 33.0 µM) | growth inhibition (at 100.0 µM) |
| --- | --- | --- | --- | --- | --- |
| CCOC(=O)C(NC(=O)CC)(N1CCN(c2cc3c(cc2F)c(=O)c(C(=O)O)cn3C2CC2)CC1)C(F)(F)F (stereo not given) | -1 | 1% | 3% | 3% | 11% |
| CC1CCC2(C(=O)O)CCC3(C)C(=CCC4C5(C)CC(O)C(O)C(C)(CO)C5C(O)CC43C)C2C1C (stereo not given) | 0 | -7% | -2% | 3% | 33% |
| Cc1nc2c(ncn2CCO)c(=O)[nH]1 | -11 | 10% | 5% | 3% | 1% |
| CC(=O)CC(=O)/C=C/c1cccs1 | 7 | 0% | 33% | 89% (active) | 92% (active) |
| O/N=C/C1c2ccccc2-c2ccccc21 | -1 | 7% | 9% | 28% | 51% |
| O=C1CSC(=S)N1Cc1ccc(Cl)cc1Cl | 12 | 72% (active) | 97% (active) | 99% (active) | 98% (active) |
| CCN(CC)CC(O)C1CCC(c2ccccc2)CC1 (stereo not given) | 4 | 6% | 15% | 23% | 68% |
| O=C(Nc1cccc(C(F)(F)F)c1)Oc1ccc(Cl)cc1C(=O)c1ccccc1 | 26 | 7% | 34% | 41% | 96% (active) |
